{
  "source": "paper PMC7862700",
  "about": "“An all-to-all approach to the identification of sequence-specific readers for epigenetic DNA modifications on cytosine”",
  "experiment_in_all_cases": "DAPPL (digital affinity profiling via proximity ligation, sequencing); 10 mM Tris-HCl pH 7.5, 50 mM NaCl, 1 mM DTT, 4% glycerol, room temperature, 30 min; GST-TFs on glutathione beads, 16-mer random dsDNA library, 0.1% formaldehyde crosslink after washing; high values mean tight binding",
  "details_in_all_cases": "protein: recombinant; tags: N-terminal GST; dsDNA, one strand shown",
  "key": {"[1]": {"target": "T1, FLI1 (Homo sapiens, UniProt Q01543 1-452)", "T1 sequence": "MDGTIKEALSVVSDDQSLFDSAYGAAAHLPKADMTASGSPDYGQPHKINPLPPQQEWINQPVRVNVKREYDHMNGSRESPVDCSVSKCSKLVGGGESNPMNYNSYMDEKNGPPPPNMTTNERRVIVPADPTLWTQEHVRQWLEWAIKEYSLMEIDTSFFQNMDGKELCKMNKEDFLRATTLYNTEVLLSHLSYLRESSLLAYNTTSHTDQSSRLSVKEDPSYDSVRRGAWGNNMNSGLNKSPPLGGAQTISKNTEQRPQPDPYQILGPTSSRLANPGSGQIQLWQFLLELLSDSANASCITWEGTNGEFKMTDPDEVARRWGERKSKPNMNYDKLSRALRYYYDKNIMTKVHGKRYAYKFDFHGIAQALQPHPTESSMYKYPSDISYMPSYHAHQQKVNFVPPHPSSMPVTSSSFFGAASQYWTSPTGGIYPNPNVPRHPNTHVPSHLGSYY", "outline": "(§1)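 Human transcription factors fused to GST were expressed in yeast, captured on glutathione beads, given DNA barcodes and pooled with a GST-only negative control. Pools were incubated with 200 nmole of a 16-mer random double-stranded DNA library in Tris/NaCl/DTT/glycerol buffer at room temperature for 30 min. They were then washed, crosslinked with 0.1% formaldehyde, proximity-ligated (BsaI/T4 ligase, 1 h, 37 °C), PCR-amplified and sequenced on an Illumina NextSeq500. Binding signal is each 6-mer's read frequency for a factor divided by its frequency for the GST control.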"}, "[2]": {"target": "T2, ELK1 (Homo sapiens, UniProt P19419 1-428)", "T2 sequence": "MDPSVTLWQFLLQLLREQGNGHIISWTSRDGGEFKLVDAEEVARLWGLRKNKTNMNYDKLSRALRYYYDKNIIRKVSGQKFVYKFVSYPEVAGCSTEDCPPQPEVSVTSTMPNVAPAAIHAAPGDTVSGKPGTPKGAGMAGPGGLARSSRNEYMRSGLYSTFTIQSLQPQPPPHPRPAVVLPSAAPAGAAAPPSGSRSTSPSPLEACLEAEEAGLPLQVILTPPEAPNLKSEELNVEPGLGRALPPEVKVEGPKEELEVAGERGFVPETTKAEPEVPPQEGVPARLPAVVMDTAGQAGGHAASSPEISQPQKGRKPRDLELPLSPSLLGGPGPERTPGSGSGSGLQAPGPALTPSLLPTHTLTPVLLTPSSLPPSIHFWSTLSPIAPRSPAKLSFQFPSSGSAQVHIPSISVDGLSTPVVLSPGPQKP", "outline": "as §1"}, "[3]": {"target": "T3, GABPA (Homo sapiens, UniProt Q06546 1-454)", "T3 sequence": "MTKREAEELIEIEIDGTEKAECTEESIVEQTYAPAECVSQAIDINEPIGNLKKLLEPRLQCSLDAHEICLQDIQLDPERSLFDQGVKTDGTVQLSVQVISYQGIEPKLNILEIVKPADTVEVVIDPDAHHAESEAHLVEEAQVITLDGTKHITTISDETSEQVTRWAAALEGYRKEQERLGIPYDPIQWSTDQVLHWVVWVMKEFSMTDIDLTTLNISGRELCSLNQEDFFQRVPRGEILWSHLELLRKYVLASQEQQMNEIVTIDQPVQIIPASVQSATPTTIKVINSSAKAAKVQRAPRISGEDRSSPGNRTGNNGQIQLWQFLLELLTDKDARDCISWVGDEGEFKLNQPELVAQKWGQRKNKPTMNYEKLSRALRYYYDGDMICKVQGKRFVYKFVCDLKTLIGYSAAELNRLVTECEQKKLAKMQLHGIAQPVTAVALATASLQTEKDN", "outline": "as §1"}, "[4]": {"target": "ELF1 (Homo sapiens, UniProt P32519 1-619)", "sequence (P32519 whole entry)": "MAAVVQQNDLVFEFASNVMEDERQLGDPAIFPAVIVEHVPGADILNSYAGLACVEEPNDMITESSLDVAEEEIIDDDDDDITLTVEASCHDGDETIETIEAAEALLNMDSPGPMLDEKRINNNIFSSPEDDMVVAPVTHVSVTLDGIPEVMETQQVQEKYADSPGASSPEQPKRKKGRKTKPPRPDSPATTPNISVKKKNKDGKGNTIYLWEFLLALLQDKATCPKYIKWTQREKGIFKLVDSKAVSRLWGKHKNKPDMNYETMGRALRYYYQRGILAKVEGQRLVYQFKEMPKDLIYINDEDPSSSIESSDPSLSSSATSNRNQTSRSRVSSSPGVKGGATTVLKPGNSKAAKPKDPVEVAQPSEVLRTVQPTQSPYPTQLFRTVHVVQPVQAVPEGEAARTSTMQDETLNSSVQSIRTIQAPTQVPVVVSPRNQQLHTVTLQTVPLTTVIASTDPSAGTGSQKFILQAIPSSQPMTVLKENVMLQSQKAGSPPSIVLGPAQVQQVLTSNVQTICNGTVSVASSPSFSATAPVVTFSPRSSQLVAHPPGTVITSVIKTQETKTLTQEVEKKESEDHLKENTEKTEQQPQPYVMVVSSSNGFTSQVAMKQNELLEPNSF", "outline": "as §1"}, "[5]": {"target": "SPIB (Homo sapiens, UniProt Q01892 1-262)", "sequence (Q01892 whole entry)": "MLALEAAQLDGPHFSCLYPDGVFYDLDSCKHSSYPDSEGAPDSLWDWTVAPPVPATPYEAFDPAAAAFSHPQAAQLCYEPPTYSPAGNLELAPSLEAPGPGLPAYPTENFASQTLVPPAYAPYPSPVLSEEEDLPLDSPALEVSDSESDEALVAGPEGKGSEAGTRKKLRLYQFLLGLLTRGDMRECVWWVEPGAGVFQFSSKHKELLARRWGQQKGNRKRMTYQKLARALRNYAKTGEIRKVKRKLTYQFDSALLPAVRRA", "outline": "as §1"}, "[6]": {"target": "T4, ELK3 (Homo sapiens, UniProt P41970 1-407)", "T4 sequence": "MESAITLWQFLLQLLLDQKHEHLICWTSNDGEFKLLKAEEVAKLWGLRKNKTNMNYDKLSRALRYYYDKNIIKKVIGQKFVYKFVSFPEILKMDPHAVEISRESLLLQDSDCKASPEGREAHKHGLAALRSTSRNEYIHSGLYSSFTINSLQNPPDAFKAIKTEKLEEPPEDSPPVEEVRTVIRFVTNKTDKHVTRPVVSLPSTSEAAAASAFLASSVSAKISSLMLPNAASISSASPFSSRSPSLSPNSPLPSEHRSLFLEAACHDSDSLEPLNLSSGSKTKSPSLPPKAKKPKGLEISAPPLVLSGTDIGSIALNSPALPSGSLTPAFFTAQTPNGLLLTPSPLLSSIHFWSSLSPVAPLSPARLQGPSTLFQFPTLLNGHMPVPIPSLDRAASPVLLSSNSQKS", "outline": "as §1"}, "[7]": {"target": "T5, ELK4 (Homo sapiens, UniProt P28324-2 1-405)", "T5 sequence": "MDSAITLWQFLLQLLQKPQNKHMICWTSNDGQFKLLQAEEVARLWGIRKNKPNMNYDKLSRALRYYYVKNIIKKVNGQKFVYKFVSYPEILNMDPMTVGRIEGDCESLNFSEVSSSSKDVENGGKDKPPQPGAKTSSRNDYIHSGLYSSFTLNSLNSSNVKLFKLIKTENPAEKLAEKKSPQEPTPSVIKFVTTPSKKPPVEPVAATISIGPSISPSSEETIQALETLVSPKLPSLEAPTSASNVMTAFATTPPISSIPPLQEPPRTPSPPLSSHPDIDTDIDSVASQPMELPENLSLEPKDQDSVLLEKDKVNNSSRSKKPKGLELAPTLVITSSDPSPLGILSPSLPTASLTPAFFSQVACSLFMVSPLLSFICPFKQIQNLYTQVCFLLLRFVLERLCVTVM", "outline": "as §1"}, "[8]": {"target": "T6, ETV2 (Homo sapiens, UniProt O00321 1-342)", "T6 sequence": "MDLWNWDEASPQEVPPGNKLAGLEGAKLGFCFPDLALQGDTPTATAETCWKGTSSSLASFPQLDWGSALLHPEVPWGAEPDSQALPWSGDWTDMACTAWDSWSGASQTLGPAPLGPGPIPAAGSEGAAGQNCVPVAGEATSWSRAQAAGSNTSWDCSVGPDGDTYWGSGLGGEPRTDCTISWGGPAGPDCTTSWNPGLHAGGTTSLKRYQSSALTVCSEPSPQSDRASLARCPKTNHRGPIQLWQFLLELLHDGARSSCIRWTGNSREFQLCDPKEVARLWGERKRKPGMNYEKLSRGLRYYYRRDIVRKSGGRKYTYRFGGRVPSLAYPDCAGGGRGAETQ", "outline": "as §1"}, "[9]": {"target": "T7, ELF3 (Homo sapiens, UniProt P78545 1-371)", "T7 sequence": "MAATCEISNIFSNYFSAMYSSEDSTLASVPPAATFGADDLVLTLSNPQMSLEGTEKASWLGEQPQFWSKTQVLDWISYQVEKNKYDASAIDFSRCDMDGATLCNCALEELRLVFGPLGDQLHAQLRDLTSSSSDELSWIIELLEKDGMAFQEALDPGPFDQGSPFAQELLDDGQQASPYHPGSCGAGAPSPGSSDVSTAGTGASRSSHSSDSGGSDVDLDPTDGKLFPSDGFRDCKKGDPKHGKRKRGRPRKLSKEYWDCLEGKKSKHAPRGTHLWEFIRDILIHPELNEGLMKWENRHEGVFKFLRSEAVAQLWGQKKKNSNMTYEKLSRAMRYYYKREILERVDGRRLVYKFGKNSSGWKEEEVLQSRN", "outline": "as §1"}, "[10]": {"target": "ETV1 (Homo sapiens, UniProt P50549 1-477)", "sequence (P50549 whole entry)": "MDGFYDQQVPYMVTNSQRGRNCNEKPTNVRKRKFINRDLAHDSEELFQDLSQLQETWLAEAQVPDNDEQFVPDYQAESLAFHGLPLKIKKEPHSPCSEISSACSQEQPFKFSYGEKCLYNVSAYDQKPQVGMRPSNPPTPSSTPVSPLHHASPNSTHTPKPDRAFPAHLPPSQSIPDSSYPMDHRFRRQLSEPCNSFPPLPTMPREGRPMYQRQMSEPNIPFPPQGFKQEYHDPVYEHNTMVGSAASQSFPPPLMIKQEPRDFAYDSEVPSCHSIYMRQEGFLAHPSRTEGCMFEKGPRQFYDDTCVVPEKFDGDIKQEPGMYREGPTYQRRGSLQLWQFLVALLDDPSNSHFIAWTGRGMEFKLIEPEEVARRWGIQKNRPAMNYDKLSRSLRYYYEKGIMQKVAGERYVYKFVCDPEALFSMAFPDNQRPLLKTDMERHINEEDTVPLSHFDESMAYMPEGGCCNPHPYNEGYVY", "outline": "as §1"}, "[11]": {"target": "T8, ETV3L (Homo sapiens, UniProt Q6ZN32 1-361)", "T8 sequence": "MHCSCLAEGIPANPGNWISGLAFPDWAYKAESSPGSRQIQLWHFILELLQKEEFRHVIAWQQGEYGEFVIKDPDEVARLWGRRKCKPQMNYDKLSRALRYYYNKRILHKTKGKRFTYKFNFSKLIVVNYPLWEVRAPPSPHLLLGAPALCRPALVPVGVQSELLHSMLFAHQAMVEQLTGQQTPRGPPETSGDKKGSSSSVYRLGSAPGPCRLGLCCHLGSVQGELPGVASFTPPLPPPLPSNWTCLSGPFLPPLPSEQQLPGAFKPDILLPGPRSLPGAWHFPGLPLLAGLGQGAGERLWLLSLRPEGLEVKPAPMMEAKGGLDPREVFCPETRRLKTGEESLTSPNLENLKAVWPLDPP", "outline": "as §1"}, "[12]": {"target": "T9, ETV7 (Homo sapiens, UniProt Q9Y603 1-341)", "T9 sequence": "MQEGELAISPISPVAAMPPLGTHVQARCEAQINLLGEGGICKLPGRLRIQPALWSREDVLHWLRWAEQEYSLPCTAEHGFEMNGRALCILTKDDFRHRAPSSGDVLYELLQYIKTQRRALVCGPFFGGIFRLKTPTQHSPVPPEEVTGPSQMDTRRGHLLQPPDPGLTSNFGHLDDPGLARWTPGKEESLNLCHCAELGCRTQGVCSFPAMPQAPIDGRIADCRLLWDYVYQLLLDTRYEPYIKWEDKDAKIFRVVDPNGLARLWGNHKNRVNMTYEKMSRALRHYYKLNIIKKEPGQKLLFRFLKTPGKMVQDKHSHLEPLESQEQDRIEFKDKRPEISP", "outline": "as §1"}, "[13]": {"target": "T10, ETV3 (Homo sapiens, UniProt P41162-2 1-143)", "T10 sequence": "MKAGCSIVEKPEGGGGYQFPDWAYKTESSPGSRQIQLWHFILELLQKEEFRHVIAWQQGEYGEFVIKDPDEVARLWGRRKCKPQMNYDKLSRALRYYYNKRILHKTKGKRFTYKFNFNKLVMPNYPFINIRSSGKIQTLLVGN", "outline": "as §1"}},
  "data": [
    {"sequence": "GGTTCT", "values": [
      {"measurement": "binding signal", "setting": "[1]", "value": "1.07 fold enrichment (6-mer frequency, TF over GST control)"},
      {"measurement": "binding signal", "setting": "[2]", "value": "1.02 fold enrichment (6-mer frequency, TF over GST control)"},
      {"measurement": "binding signal", "setting": "[3]", "value": "1.02 fold enrichment (6-mer frequency, TF over GST control)"},
      {"measurement": "binding signal", "setting": "[4]", "value": "1.03 fold enrichment (6-mer frequency, TF over GST control)"},
      {"measurement": "binding signal", "setting": "[5]", "value": "1.05 fold enrichment (6-mer frequency, TF over GST control)"},
      {"measurement": "binding signal", "setting": "[6]", "value": "1.11 fold enrichment (6-mer frequency, TF over GST control)"},
      {"measurement": "binding signal", "setting": "[7]", "value": "1.03 fold enrichment (6-mer frequency, TF over GST control)"},
      {"measurement": "binding signal", "setting": "[8]", "value": "1.19 fold enrichment (6-mer frequency, TF over GST control)"},
      {"measurement": "binding signal", "setting": "[9]", "value": "1.08 fold enrichment (6-mer frequency, TF over GST control)"},
      {"measurement": "binding signal", "setting": "[10]", "value": "1.01 fold enrichment (6-mer frequency, TF over GST control)"},
      {"measurement": "binding signal", "setting": "[11]", "value": "1.01 fold enrichment (6-mer frequency, TF over GST control)"},
      {"measurement": "binding signal", "setting": "[12]", "value": "1.01 fold enrichment (6-mer frequency, TF over GST control)"},
      {"measurement": "binding signal", "setting": "[13]", "value": "1 fold enrichment (6-mer frequency, TF over GST control)"}
    ]}
  ]
}
